{"source": "PubChem BioAssay", "note": "Where “and” joins values, the source holds several entries; their conditions need not be identical. Equal values may be shown once. A number with no mark means an inactive call. Calls of active or inactive are those of the source.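 The calls were made as follows: active = inhibition at or above 50% relative to wild type and mutant plate controls; inactive = inhibition below 50%.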"}
{"test": "inhibitors of Chlamydomonas gravitaxis, primary screen, whole organism, Chlamydomonas reinhardtii, WT vs cilia-less mutant, absorbance, 96-well (AID 463189);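 also: 0% = wild type cc124 cells in DMSO and 100% = ciliumless bld1 mutant cells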", "conditions": "OD600 absorbance, 2 days, at 10 µM, stronger effect = higher value"}
{"smiles": "O=C(O)CCCCCCCC(=O)O", "inhibition": "5.5%"}
{"smiles": "COc1ccccc1N1CCN(CCCCNC(=O)c2ccc3ccccc3c2)CC1", "inhibition": "6.15%"}
{"smiles": "CCCN(CCC)CCc1cccc2c1CC(=O)N2", "inhibition": "4.03%"}
{"smiles": "O=C(Nc1ccc([N+](=O)[O-])cc1Cl)c1cc(Cl)ccc1O", "inhibition": "43.4%"}
{"smiles": "CCN1C(=O)C=CC1=O", "inhibition": "-6.91%"}
{"smiles": "Nc1c(S(=O)(=O)O)cc(Nc2ccc(Nc3nc(Cl)nc(Nc4ccc(S(=O)(=O)O)cc4)n3)c(S(=O)(=O)O)c2)c2c1C(=O)c1ccccc1C2=O", "inhibition": "8.09%"}
{"smiles": "C[C@H]1O[C@@H](n2cc(F)c(=O)[nH]c2=O)[C@H](O)[C@@H]1O", "inhibition": "2.48%"}
{"smiles": "CC(N)(Cc1ccc(O)cc1)C(=O)O", "note": "(stereo not given)", "inhibition": "1.6%"}
{"smiles": "Nc1nc(N)c2nc(CNc3ccc(C(=O)NC(CCC(=O)O)C(=O)O)cc3)cnc2n1", "note": "(stereo not given)", "inhibition": "10.5%"}
{"smiles": "N[C@@H](CS(=O)O)C(=O)O", "inhibition": "7.29%"}
{"smiles": "NS(=O)(=O)c1cc2c(cc1Cl)NC(C1CC3C=CC1C3)NS2(=O)=O", "note": "(stereo not given)", "inhibition": "-0.288%"}
{"smiles": "Cc1cc(NC(=O)Nc2ccc3c(ccn3C)c2)sn1", "inhibition": "5.1%"}
{"smiles": "Cc1nc(N=Nc2cc(S(=O)(=O)O)c3cc([N+](=O)[O-])cc(S(=O)(=O)O)c3c2)c(COP(=O)(O)O)c(C=O)c1O", "inhibition": "0.765%"}
{"smiles": "N[C@@H](Cc1ccc(F)cc1)C(=O)O", "inhibition": "2.39%"}
{"smiles": "O=c1cc(-c2ccc(O)cc2)oc2cc(O)cc(O)c12", "inhibition": "14.8%"}
{"smiles": "COc1ccccc1CNCCCCCCNCCCCCCCCNCCCCCCNCc1ccccc1OC", "inhibition": "126% (active)"}
{"smiles": "Cc1cccc(C)c1OCC(C)N", "note": "(stereo not given)", "inhibition": "7.46%"}
{"smiles": "COc1ccccc1N1CCN(CCCCN2C(=O)c3ccccc3C2=O)CC1", "inhibition": "1.35%"}
{"smiles": "C[C@H]1CC2C3CCC4=CC(=O)C=C[C@]4(C)[C@@]3(Cl)[C@@H](O)C[C@]2(C)[C@@]1(O)C(=O)CO", "note": "(stereo not given in full)", "inhibition": "-2.71%"}
{"smiles": "Cc1cccc(C)c1NC(=O)C[N+](C)(C)C", "inhibition": "7.92%"}
{"smiles": "CCOC(=O)Nc1ccc(NCc2ccc(F)cc2)nc1N", "inhibition": "3.93%"}
{"smiles": "N#C/C(=C\\c1ccc(O)c(O)c1)C(=O)NCCc1ccccc1", "inhibition": "-1.25%"}
{"smiles": "CCNC(=O)N1CCN(CCCC(c2ccc(F)cc2)c2ccc(F)cc2)CC1", "inhibition": "133% (active)"}
{"smiles": "CCN1CCC[C@H]1CNC(=O)c1c(O)c(Cl)cc(Cl)c1OC", "inhibition": "0.286%"}
{"smiles": "O=C(O)C1=CCCNC1", "inhibition": "5.21%"}
{"smiles": "O=c1cc(-c2ccccc2)[nH]c2nc(Cl)ccc12", "inhibition": "6.49%"}
{"smiles": "CC1=C(C(=O)O)N2C(=O)[C@@H](NC(=O)C(N)C3=CCC=CC3)[C@H]2SC1", "note": "(stereo not given in full)", "inhibition": "6.7%"}
{"smiles": "NC(N)=N/N=C/c1c(Cl)cccc1Cl", "inhibition": "3.64%"}
{"smiles": "Cn1cnc([N+](=O)[O-])c1Sc1ncnc2nc[nH]c12", "inhibition": "-2.23%"}
{"smiles": "NC(N)=NC(N)=Nc1ccccc1", "inhibition": "4.74%"}
{"smiles": "CCN(CC)CCCCCCCCOC(=O)c1cc(OC)c(OC)c(OC)c1", "inhibition": "24.5%"}
{"smiles": "CC(=O)C(C)=O", "inhibition": "6.21%"}
{"smiles": "Nc1ncnc2c1nc(Sc1ccc(Cl)cc1)n2C1OC2COP(=O)(O)O[C@@H]2[C@@H]1O", "note": "(stereo not given in full)", "inhibition": "9.99%"}
{"smiles": "Nn1nnc2ccccc21", "inhibition": "1.8%"}
{"smiles": "CC(C)NCC(O)c1ccc(O)c(O)c1", "note": "(stereo not given)", "inhibition": "-5.24% and 12.5%"}
{"smiles": "CN(Cc1cnc2nc(N)nc(N)c2n1)c1ccc(C(=O)N[C@H](CCC(=O)O)C(=O)O)cc1", "inhibition": "-2.58%"}
{"smiles": "CO/N=C(\\C(=O)N[C@@H]1C(=O)N2C(C(=O)O)=C(COC(C)=O)CS[C@H]12)c1csc(N)n1", "note": "(stereo in doubt)", "inhibition": "6.36%"}
{"smiles": "CCCCCC(O)CCCC(=O)O", "note": "(stereo not given)", "inhibition": "-1.48%"}
{"smiles": "C[N+](C)(C)CCC(=O)c1cccc2ccccc12", "inhibition": "7.13%"}
{"smiles": "NNCCc1ccccc1", "inhibition": "3.74%"}
